In general, inhibition refers to the relative decrease from the control value, in per cent.

From PubChem BioAssay come the findings set out here.

Assay [1] can be described thus: inhibitors of TNFa-induced NFkB p65 translocation, primary screen, imaging, HUVEC, MLSMR starter and 10KST1 sets (AID 438;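 active = inhibition above 20% together with a positive visual image hit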;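 note: compound added about 3h40 before a 20 min TNFalpha stimulation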;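 for inhibition: signal is the nuclear over cytoplasmic p65 intensity ratio per well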). The following applies: HUVEC TNFa-induced p65 nuclear translocation; cell count: measured here: nuclei count (cytotoxicity indicator), at 2.08 µM; inhibition: at 2 µM, stronger effect = higher value, 0% TNFa-plus-vehicle, 100% no-TNFa wells.
Assay [2] can be described thus: reduction of polyQ htt aggregates in cells – imaging, exon1htt(103Q)mCFP cells, high-content imaging, primary screen (AID 483;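 active = visual image review flags a hit and inhibition of aggregation exceeds 20%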;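 note: compound exposure lasted 3 days before fixation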;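 for nuclei count: percent of the per-plate median nuclei count of sample wells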). As to conditions: exon1htt(103Q)mCFP cell line, aggregate imaging, at 2 µM; inhibition of aggregation: stronger effect = higher value; nuclei count: measured here: cell count, toxicity.
Assay [3] can be described thus: endothelial E-selectin expression blockers – imaging, HUVEC, immunofluorescence, MLSMR starter and 10KST1 sets, primary screen (AID 487;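 active = visually confirmed hit in the image check and inhibition above 20%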;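 for inhibition: signal is fraction of cell area covered by stained E-selectin grains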;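 for nuclei count: 100% = median nuclei count of all wells on the same plate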). The following applies: HUVEC TNFalpha-induced E-selectin immunofluorescence imaging, at 2 µM; inhibition: stronger effect = higher value; nuclei count: measured here: cell number, toxicity.
A short description of assay [4]: Primary imaging screen for DUSP6 inhibitors that restore phospho-Erk in transfected HeLa cells, chemical complementation (AID 609;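 active = compounds giving at least 50% inhibition in the cell-based MKP-3 phosphatase rescue imaging test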;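 for inhibition: phospho-Erk level distribution per well compared with pooled transfected vehicle control wells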). The following applies: HeLa MKP-3 transfected, phospho-Erk imaging KS statistic, at 10 µM, cells stimulated with TPA for 15 min.
Assay [5] deals with Dual specificity protein phosphatase 6 (Homo sapiens) (UniProt Q16828). The description is as above. As to conditions: HeLa MKP-3 transfected, phospho-Erk imaging KS statistic; at 10 µM; stronger effect = higher value; cells stimulated with TPA for 15 min.
In assay [6] the target is Voltage-gated potassium channel subunit beta-2 (Rattus norvegicus) (UniProt P62483). Description: inhibitors of rat Kvbeta2 reductase activity – biochemical, NADPH fluorescence, primary screen (AID 622;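 active = fluorescence slope higher than the sample average by over 3 SD, cut at about -0.22 in these data, passing the limit was not always enough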;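 note: slope of raw intensity against log time taken from 70 to 1610 s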). As to conditions: recombinant KvBeta, 4-cyanobenzaldehyde reduction, at 10 µM, stronger effect = higher value.
For assay [7] the target is unchanged. Put plainly: enhancers of rat Kvbeta2 NADPH turnover – biochemical, NADPH fluorescence, primary screen (AID 623;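 active = NADPH fluorescence slope more negative than the mean of all samples by about 3 SD, 99.7% confidence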;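 note: fluorescence intensity change per second fitted from 20 to 320 s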). As to conditions: Recombinant KvBeta, NADPH fluorescence decrease slope, 10 min; at 10 µM; stronger effect = lower value.
The target of assay [8] is Alpha-2C adrenergic receptor (Homo sapiens) (UniProt P18825). Put plainly: compounds altering alpha2C-coupled GIRK flux – cell-based, HEK293 alpha2C/GIRK1/2, thallium flux, primary screen (AID 624;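 active = fluorescence slope after compound addition differing from the mean of all screened samples at 99.7% confidence, in either direction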;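 note: slope of fluorescence ratio to pre-addition baseline per second over 15 to 24 s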). As to conditions: thallium flux BTC fluorescence, at 10 µM, actives lie on both sides.
Assay [9] is described as follows: inhibitors of larval lipid processing in zebrafish, primary screen, whole organism, PED6 fluorescence, gall bladder and intestine (AID 686;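 active = a full or partial loss of lipid-probe fluorescence in the fish gall bladder, intestine or both, judged by eye; inactive = no fluorescence loss, or compound toxic to the fish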;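 note: larvae 5 to 7 days old with five fish per well; signal comes from phospholipase A2 cleavage of quenched PED6 carried via bile; overnight exposure to compound and PED6 before scoring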). As to conditions: Zebrafish larvae PED6 lipid processing, fluorescence scoring; screened at 20 µM (by protocol).
Assay [10] can be described thus: loss of swimming-algae plug formation – whole organism, Chlamydomonas reinhardtii, WT vs cilia-less mutant, absorbance, 96-well, primary screen (AID 463189).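 Note: 0% = wild type cc124 cells in DMSO and 100% = ciliumless bld1 mutant cells.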 The following applies: Chlamydomonas reinhardtii gravitaxis, OD600 absorbance, 2 days; at 10 µM; stronger effect = higher value.
A short description of assay [11]: blockers of RIG-like receptor reporter activation – cell-based, Sendai virus stimulus, luciferase, 10K MLSCN set, TLR/RLR signaling modifier project, primary screen (AID 602276;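 active = inhibition at or above 50% at 10 µM; inactive = inhibition below 50%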;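 note: firefly luciferase from ISG56 promoter only with Renilla not read in this screen; 0% = Sendai virus plus DMSO and 100% = medium plus DMSO without virus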). As to conditions: HEK293 RL24 IRF3 luciferase reporter, at 10 µM, stronger effect = higher value. (A reporter such as luciferase makes a cellular process visible.)
The nature of assay [12]: TLR3 IRF3 reporter activation blockers – cell-based, poly I:C stimulus, luciferase, 10K MLSCN set, primary screen (AID 602277;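 active = inhibition of the reporter signal at or above 50%; inactive = inhibition below 50%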). As to conditions: HEK293-TLR3 RL24 IRF3 luciferase reporter, at 10 µM, stronger effect = higher value.
[13] abbreviates: measured here: cell density z-score.
The mark [14] stands for this setting: measured here: nuclear c-Myc green intensity z-score.
The mark [15] stands for this setting: measured here: nuclear pErk red intensity z-score, stronger effect = higher value.

“And” between values parts separate entries of the source, which are not always exact repeats. Identical values can stand only once. The source made the active and inactive calls.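 Rule for the calls, unless noted: active = inhibition at or above 50% relative to wild type and mutant plate controls; inactive = inhibition below 50%.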

Sequence of Voltage-gated potassium channel subunit beta-2 (Rattus norvegicus) (P62483 whole entry, looked up): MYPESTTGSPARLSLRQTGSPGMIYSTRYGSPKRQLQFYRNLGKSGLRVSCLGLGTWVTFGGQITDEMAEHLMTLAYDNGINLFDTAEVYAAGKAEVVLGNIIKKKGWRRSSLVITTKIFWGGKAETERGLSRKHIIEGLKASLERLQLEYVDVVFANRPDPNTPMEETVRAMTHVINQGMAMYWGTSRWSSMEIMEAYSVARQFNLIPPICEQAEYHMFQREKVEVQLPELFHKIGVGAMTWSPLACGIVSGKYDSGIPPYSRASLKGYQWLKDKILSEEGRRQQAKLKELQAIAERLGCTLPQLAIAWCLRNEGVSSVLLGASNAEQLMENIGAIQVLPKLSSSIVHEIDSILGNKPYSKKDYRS
Sequence of Alpha-2C adrenergic receptor (Homo sapiens) (P18825 whole entry, looked up): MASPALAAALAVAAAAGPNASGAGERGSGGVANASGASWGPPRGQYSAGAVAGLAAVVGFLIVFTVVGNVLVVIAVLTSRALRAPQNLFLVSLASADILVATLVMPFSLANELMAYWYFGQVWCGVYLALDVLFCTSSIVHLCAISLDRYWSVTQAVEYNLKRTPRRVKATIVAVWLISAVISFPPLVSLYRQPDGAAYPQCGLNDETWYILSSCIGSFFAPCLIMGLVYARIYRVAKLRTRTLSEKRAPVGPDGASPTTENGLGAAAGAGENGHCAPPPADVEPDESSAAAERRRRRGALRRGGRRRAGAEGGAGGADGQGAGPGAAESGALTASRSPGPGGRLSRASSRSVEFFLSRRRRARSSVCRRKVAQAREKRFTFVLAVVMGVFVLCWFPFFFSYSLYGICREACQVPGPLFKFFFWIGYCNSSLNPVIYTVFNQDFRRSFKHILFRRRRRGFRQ
Sequence of Dual specificity protein phosphatase 6 (Homo sapiens) (Q16828 whole entry, looked up): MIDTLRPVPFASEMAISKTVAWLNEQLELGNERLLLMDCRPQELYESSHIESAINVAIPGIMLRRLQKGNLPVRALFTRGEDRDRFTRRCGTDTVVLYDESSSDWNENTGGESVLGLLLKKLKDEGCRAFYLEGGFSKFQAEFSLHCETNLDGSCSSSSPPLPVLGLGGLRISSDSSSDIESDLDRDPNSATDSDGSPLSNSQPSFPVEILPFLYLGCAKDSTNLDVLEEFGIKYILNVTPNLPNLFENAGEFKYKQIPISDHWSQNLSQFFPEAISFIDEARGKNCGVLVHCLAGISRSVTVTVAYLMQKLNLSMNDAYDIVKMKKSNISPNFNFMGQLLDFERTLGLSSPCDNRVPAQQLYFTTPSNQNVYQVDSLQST

As for `CC1(C)CC(=O)C=C(NCc2ccncc2)C1`, the cell count in assay [1] amounted to 623. For the same compound, the inhibition was -5.3% (inactive) in [1]; -98.8% (inactive) in assay [3]; 13.9% (inactive) in assay [5]; -8.68% (inactive) in assay [10]; -0.503% (inactive) in assay [11]; 44.9% (inactive) in [12]. For the same compound, the inhibition of aggregation in assay [2] was -13.1% (inactive). Also, the nuclei count is 100% in [2] and 122% in [3]. Further, the z-score in assay [4] (setting [13]) is 1.78; in assay [4] (setting [14]), -0.484; in [4] (setting [15]) it was -1.6. Further, the fluorescence slope in assay [6] was -0.497 (inactive). For the same compound, the NADPH fluorescence slope in [7] was -3.5e-05 (inactive). Besides, the slope in assay [8] is 0.00534 (inactive). The compound was classed as inactive in assay [9].
As to `CCOc1nc(SCCOc2ccccc2)nc(N(C)C)n1`, the cell count in [1] amounted to 397. Moreover, the inhibition was -7.1% (inactive) in assay [1]; -68.5% (inactive) in assay [3]; 22.8% (inactive) in [5]; 28.4% (inactive) in [10]; 0.0705% (inactive) in assay [11]; -11.2% (inactive) in [12]. Moreover, the inhibition of aggregation in [2] was 4.3% (inactive). Also, the nuclei count is 54% in assay [2] and 113% in assay [3]. In addition, the z-score in assay [4] (setting [13]) was 0.798; in assay [4] (setting [14]), -0.437; in [4] (setting [15]), -0.913. Further, the fluorescence slope in assay [6] is -0.395 (inactive). Further, the NADPH fluorescence slope in assay [7] is 1.4e-05 (inactive). The slope in assay [8] was 0.00398 (inactive). Also, the call in assay [9] was inactive.
Regarding `CCSC(SCC)[C@H](O)[C@@H](O)[C@H](O)[C@H](O)CO`, the cell count in [1] is 619. Besides, the inhibition is -2.2% (inactive) in assay [1]; -75.4% (inactive) in [3]; -4.44% (inactive) in assay [5]; -8.68% (inactive) in assay [10]; 10.6% (inactive) in [11]; 28.3% (inactive) in assay [12]. Further, in [2], the inhibition of aggregation is -0.2% (inactive). Besides, the results for the nuclei count in assay [2] and in assay [3] were 107% and 116%, respectively. The figures for the z-score in assay [4] (setting [13]), in assay [4] (setting [14]) and in [4] (setting [15]) were -0.857, -0.361 and -0.437, respectively. Moreover, the fluorescence slope in [6] is -0.451 (inactive). Also, the NADPH fluorescence slope in assay [7] is 1.5e-05 (inactive). Moreover, the slope in assay [8] is 0.00559 (inactive). Besides, the compound was called inactive in assay [9].
`Cc1nc2ccccn2c(=O)c1CCN1CCC(C(=O)c2ccc(F)cc2)CC1`: the cell count in [1] was 712. Moreover, the inhibition was 2.4% (inactive) in assay [1]; -63.6% (inactive) in [3]; 19% (inactive) in assay [5]; 0.607% (inactive) and -12.6% (inactive) in [10]; 19.4% (inactive) in assay [11]; 35.8% (inactive) in assay [12]. In addition, the inhibition of aggregation in assay [2] was -22.1% (inactive). For the same compound, the values for the nuclei count in assay [2] and in [3] were 103% and 126%, respectively. For the same compound, the figures for the z-score in [4] (setting [13]), in [4] (setting [14]) and in [4] (setting [15]) were 2.25, 1.22 and -0.61, respectively. In assay [6], the fluorescence slope is -0.464 (inactive). Moreover, the NADPH fluorescence slope in [7] was 1.2e-06 (inactive). For the same compound, the slope in assay [8] was 0.00457 (inactive). Moreover, the compound was classed as inactive in assay [9].
With `Brc1c(NC2=NCCN2)ccc2nccnc12`, the cell count in assay [1] turned out to be 621. Moreover, the inhibition is -4.8% (inactive) in assay [1]; -58.7% (inactive) in [3]; 34.5% (inactive) in assay [5]; 5.25% (inactive) and -5.37% (inactive) in assay [10]; 14% (inactive) in [11]; 28.8% (inactive) in assay [12]. In assay [2], the inhibition of aggregation is -11.3% (inactive). In addition, the nuclei count in assay [2] is 104%; in assay [3], 120%. Besides, the z-score is -0.535 in assay [4] (setting [13]), 0.61 in assay [4] (setting [14]) and 1.33 in assay [4] (setting [15]). For the same compound, in assay [6], the fluorescence slope is -0.534 (inactive). The NADPH fluorescence slope in [7] is 1.1e-06 (inactive). In assay [8], the slope was 0.0151 (active). In assay [9], the compound was classed as inactive.
In the case of `CN(C1CCS(=O)(=O)C1)S(=O)(=O)c1cccc2nsnc12` (stereo not given), in assay [1], the cell count worked out at 506. The inhibition in assay [1] was -15.3% (inactive); in assay [3] it was -64.1% (inactive); in assay [5], -16.8% (inactive); in assay [10] it was 19.4% (inactive); in assay [11], 15.8% (inactive); in assay [12], 14.5% (inactive). In addition, the inhibition of aggregation in assay [2] is -7.5% (inactive). The figures for the nuclei count in assay [2] and in assay [3] were 117% and 135%, respectively. The z-score in [4] (setting [13]) was 0.217; in [4] (setting [14]) it was 0.807; in [4] (setting [15]), -0.289. In addition, the fluorescence slope in assay [6] was -0.513 (inactive). For the same compound, the NADPH fluorescence slope in assay [7] is -6.5e-05 (inactive). Further, the slope in assay [8] was 0.00498 (inactive). In addition, the result in assay [9] was inactive.
On to `COC(=O)c1cccc(Nc2cc(C)nc(-c3ccccc3O)n2)c1`, for which the cell count in assay [1] came out at 614. Besides, the inhibition was -12.4% (inactive) in assay [1]; -86.5% (inactive) in [3]; 9.91% (inactive) in assay [5]; 5.5% (inactive) in [10]; -10.3% (inactive) in assay [11]; -37.2% (inactive) in [12]. For the same compound, the inhibition of aggregation in [2] is -1% (inactive). Further, the nuclei count was found to be 92.7% in assay [2] and 118% in [3]. Also, the z-score in [4] (setting [13]) is -0.273; in assay [4] (setting [14]), 0.157; in assay [4] (setting [15]) it was -0.334. Also, in assay [6], the fluorescence slope was -0.279 (inactive). Moreover, the NADPH fluorescence slope in assay [7] is -1.2e-05 (inactive). In [8], the slope was 0.00663 (inactive). Moreover, the call in [9] was inactive.
For the compound `CN(C)CCCN1c2ccccc2Sc2ccc(Cl)cc21`, the cell count in assay [1] stood at 556. Also, the inhibition in [1] is 0% (inactive); in [3] it was -64.8% (inactive); in assay [5] it was -0.828% (inactive); in assay [10], 67.6% (active) and 162% (active); in assay [11], 16.5% (inactive); in assay [12] it was 40.1% (inactive). The inhibition of aggregation in assay [2] was 14.2% (inactive). Moreover, the nuclei count in assay [2] stood at 101%; in [3], 123%. Further, the z-score in [4] (setting [13]) was 1.02; in assay [4] (setting [14]), 0.553; in assay [4] (setting [15]) it was -0.0543. For the same compound, the fluorescence slope in assay [6] is -0.472 (inactive). The NADPH fluorescence slope in assay [7] was -6e-05 (inactive). Also, the slope in assay [8] was 0.00356 (inactive). For the same compound, the compound was classed as inactive in [9].
On to `CCCCCC(=O)N1CC2(C)CN(C(=O)CCCCC)CC(C)(C1)C2=O`, for which the cell count in [1] was 482. For the same compound, the inhibition in [1] is 3.2% (inactive); in assay [3], -94.9% (inactive); in assay [5], 7.42% (inactive); in assay [10], 24% (inactive); in [11] it was 6.58% (inactive); in [12] it was 21.5% (inactive). For the same compound, the inhibition of aggregation in assay [2] is -8.1% (inactive). Besides, the nuclei count in assay [2] was determined as 97.5%; in assay [3] it was 101%. The z-score in [4] (setting [13]) was determined as 0.798; in assay [4] (setting [14]), 0.672; in assay [4] (setting [15]), 0.65. Further, the fluorescence slope in [6] was -0.352 (inactive). Besides, in assay [7], the NADPH fluorescence slope is -4.5e-05 (inactive). In addition, the slope in assay [8] was 0.00564 (inactive). Moreover, the outcome in assay [9] was inactive.
In the case of `CCOC(=O)c1[nH]c2ccccc2c1NC(=O)CCN1CCN(C(=O)OCC)CC1`, in assay [1], the cell count was determined as 626. The inhibition was -1.9% (inactive) in assay [1]; 1% (inactive) in assay [3]; -5.26% (inactive) in [5]; -5.66% (inactive) in assay [10]; 14.7% (inactive) in assay [11]; 19.4% (inactive) in [12]. Moreover, the inhibition of aggregation in assay [2] was -2.8% (inactive). Also, the nuclei count is 104% in assay [2] and 144% in [3]. In addition, the z-score is -1.64 in assay [4] (setting [13]), 0.13 in assay [4] (setting [14]) and 1.55 in assay [4] (setting [15]). Further, in assay [6], the fluorescence slope is -0.344 (inactive). Moreover, the NADPH fluorescence slope in assay [7] is -4.4e-05 (inactive). In assay [8], the slope is 0.00527 (inactive). Also, the compound was classed as inactive in [9].
